Test results reported in PubChem BioAssay AID1159580 (chemical genetic matrix, 2015).
In all, about 5,500 compounds went through this assay and about 2,000 (36%) were called active. Roughly 18% stayed inconclusive and do not appear here. No stated cut-off is given here; in the data, active means normalized growth mostly below about 0.91 (no sharp cut-off); inconclusive means no clear call, values can overlap the other calls; inactive means mostly above about 0.92. The list shows a part of the results.

Assay: chemical genetic growth profiling, strain panel (AID 1159580);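 further: tested at 20 µM; growth read once vehicle control cultures reached saturation at 30 °C; 1 = growth at the plate median or of vehicle wells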
Conditions: growth OD

Measured: normalized growth

CCOC(=O)C1=C(O)C(=O)N(Cc2ccccc2)C1
inactive: S. cerevisiae deletion strains, locus YAL013W, strain DEP1, stronger effect = lower value 1.02 | S. cerevisiae deletion strains, locus YBR021W, strain FUR4, stronger effect = lower value 1.02 | S. cerevisiae deletion strains, locus YBR229C, strain ROT2, stronger effect = lower value 1 | S. cerevisiae deletion strains, locus YCL029C, strain bik1, stronger effect = lower value 1.01 | S. cerevisiae deletion strains, locus YDL035C, strain GPR1, stronger effect = lower value 1.01 | S. cerevisiae deletion strains, locus YDL074C, strain BRE1, stronger effect = lower value 1 | S. cerevisiae deletion strains, locus YDL101C, strain DUN1, stronger effect = lower value 1.01 | S. cerevisiae deletion strains, locus YDL134C, strain PPH21, stronger effect = lower value 1 | S. cerevisiae deletion strains, locus YDL185W, strain tfp1, stronger effect = lower value 1.02 | S. cerevisiae deletion strains, locus YDL192W, strain arf1, stronger effect = lower value 1.01 | S. cerevisiae deletion strains, locus YDR101C, strain arx1, stronger effect = lower value 1 | S. cerevisiae deletion strains, locus YDR150W, strain NUM1, stronger effect = lower value 1.01 | S. cerevisiae deletion strains, locus YDR162C, strain NBP2, stronger effect = lower value 0.995 | S. cerevisiae deletion strains, locus YDR318W, strain mcm21, stronger effect = lower value 1.02 | S. cerevisiae deletion strains, locus YDR388W, stronger effect = lower value 1 | S. cerevisiae deletion strains, locus YDR502C, strain sam2, stronger effect = lower value 0.994 | S. cerevisiae deletion strains, locus YEL061C, strain CIN8, stronger effect = lower value 1.01 | S. cerevisiae deletion strains, locus YER110C, stronger effect = lower value 1.02 | S. cerevisiae deletion strains, locus YER155C, strain BEM2, stronger effect = lower value 1 | S. cerevisiae deletion strains, locus YER167W, strain BCK2, stronger effect = lower value 1.03 | S. cerevisiae deletion strains, locus YGL078C, strain dbp3, stronger effect = lower value 1 | S. cerevisiae deletion strains, locus YGL086W, strain mad1, stronger effect = lower value 1.02 | S. cerevisiae deletion strains, locus YGL248W, strain PDE1, stronger effect = lower value 1.01 | S. cerevisiae deletion strains, locus YGR078C, strain PAC10, stronger effect = lower value 1.01 | S. cerevisiae deletion strains, locus YGR135W, strain pre9, stronger effect = lower value 0.987 | S. cerevisiae deletion strains, locus YGR229C, strain SMI1, stronger effect = lower value 1 | S. cerevisiae deletion strains, locus YGR252W, strain gcn5, stronger effect = lower value 1.02 | S. cerevisiae deletion strains, locus YHR030C, strain SLT2, stronger effect = lower value 1.01 | S. cerevisiae deletion strains, locus YHR079C, strain IRE1 (second series), stronger effect = lower value 1.02 | S. cerevisiae deletion strains, locus YHR094C, strain hxt1, stronger effect = lower value 1.01 | S. cerevisiae deletion strains, locus YHR129C, strain ARP1, stronger effect = lower value 1.02 | S. cerevisiae deletion strains, locus YHR200W, strain rpn10, stronger effect = lower value 1.01 | S. cerevisiae deletion strains, locus YIL066C, strain RNR3, stronger effect = lower value 1 | S. cerevisiae deletion strains, locus YIL073C, strain SPO22, stronger effect = lower value 1.1 | S. cerevisiae deletion strains, locus YIL125W, strain kgd1, stronger effect = lower value 1 | S. cerevisiae deletion strains, locus YIR030C, strain dcg1, stronger effect = lower value 1.01 | S. cerevisiae deletion strains, locus YJL095W, strain BCK1, stronger effect = lower value 1.01 | S. cerevisiae deletion strains, locus YJL134W, strain LCB3, stronger effect = lower value 1.01 | S. cerevisiae deletion strains, locus YJL168C, strain set2, stronger effect = lower value 1.01 | S. cerevisiae deletion strains, locus YJL187C, strain SWE1 (second series), stronger effect = lower value 1.01 | S. cerevisiae deletion strains, locus YJR043C, strain POL32, stronger effect = lower value 1.04 | S. cerevisiae deletion strains, locus YJR075W, strain HOC1, stronger effect = lower value 0.997 | S. cerevisiae deletion strains, locus YKL009W, strain mrt4, stronger effect = lower value 1.03 | S. cerevisiae deletion strains, locus YKL068W, stronger effect = lower value 1 | S. cerevisiae deletion strains, locus YKL085W, strain MDH1 (second series), stronger effect = lower value 1.02 | S. cerevisiae deletion strains, locus YKL085W, strain MDH1, stronger effect = lower value 1.02 | S. cerevisiae deletion strains, locus YKL190W, strain CNB1, stronger effect = lower value 1.01 | S. cerevisiae deletion strains, locus YKR001C, strain vps1, stronger effect = lower value 1.01 | S. cerevisiae deletion strains, locus YLR039C, strain RIC1, stronger effect = lower value 1.05 | S. cerevisiae deletion strains, locus YLR058C, strain SHM2, stronger effect = lower value 1.02 | S. cerevisiae deletion strains, locus YLR102C, strain apc9, stronger effect = lower value 1.01 | S. cerevisiae deletion strains, locus YLR262C, strain YPT6, stronger effect = lower value 0.993 | S. cerevisiae deletion strains, locus YLR268W, strain sec22, stronger effect = lower value 0.982 | S. cerevisiae deletion strains, locus YLR330W, strain CHS5, stronger effect = lower value 1.01 | S. cerevisiae deletion strains, locus YLR342W, strain FKS1 (second series), stronger effect = lower value 1.09 | S. cerevisiae deletion strains, locus YLR371W, strain rom2, stronger effect = lower value 1.01 | S. cerevisiae deletion strains, locus YLR418C, strain cdc73, stronger effect = lower value 0.977 | S. cerevisiae deletion strains, locus YML016C, strain PPZ1, stronger effect = lower value 1 | S. cerevisiae deletion strains, locus YML032C, strain rad52, stronger effect = lower value 1.03 | S. cerevisiae deletion strains, locus YML124C, strain tub3, stronger effect = lower value 1.01 | S. cerevisiae deletion strains, locus YMR078C, strain ctf18, stronger effect = lower value 1.02 | S. cerevisiae deletion strains, locus YMR223W, strain ubp8, stronger effect = lower value 1.03 | S. cerevisiae deletion strains, locus YMR263W, strain SAP30, stronger effect = lower value 0.999 | S. cerevisiae deletion strains, locus YMR307W, strain GAS1, stronger effect = lower value 1.03 | S. cerevisiae deletion strains, locus YNL067W, strain RPL9B, stronger effect = lower value 0.99 | S. cerevisiae deletion strains, locus YNL128W, strain TEP1, stronger effect = lower value 0.985 | S. cerevisiae deletion strains, locus YNL153C, strain GIM3, stronger effect = lower value 0.994 | S. cerevisiae deletion strains, locus YNL233W, strain BNI4, stronger effect = lower value 1.01 | S. cerevisiae deletion strains, locus YNL250W, strain rad50, stronger effect = lower value 1 | S. cerevisiae deletion strains, locus YNL271C, strain bni1, stronger effect = lower value 1.01 | S. cerevisiae deletion strains, locus YNL298W, strain CLA4, stronger effect = lower value 1 | S. cerevisiae deletion strains, locus YNL307C, strain MCK1, stronger effect = lower value 1.02 | S. cerevisiae deletion strains, locus YNL322C, strain KRE1, stronger effect = lower value 0.996 | S. cerevisiae deletion strains, locus YNR052C, strain pop2, stronger effect = lower value 1.02 | S. cerevisiae deletion strains, locus YOL006C, strain TOP1, stronger effect = lower value 1.01 | S. cerevisiae deletion strains, locus YOL012C, strain htz1 0.868 | S. cerevisiae deletion strains, locus YOL147C, strain pex11, stronger effect = lower value 1.01 | S. cerevisiae deletion strains, locus YOR061W, strain CKA2, stronger effect = lower value 1.01 | S. cerevisiae deletion strains, locus YOR069W, strain VPS5, stronger effect = lower value 1.01 | S. cerevisiae deletion strains, locus YOR136W, strain idh2, stronger effect = lower value 1.02 | S. cerevisiae deletion strains, locus YOR144C, strain elg1, stronger effect = lower value 1 | S. cerevisiae deletion strains, locus YOR184W, strain ser1, stronger effect = lower value 1.04 | S. cerevisiae deletion strains, locus YOR316C, strain cot1, stronger effect = lower value 1.01 | S. cerevisiae deletion strains, locus YPL055C, strain LGE1, stronger effect = lower value 0.969 | S. cerevisiae deletion strains, locus YPL241C, strain CIN2, stronger effect = lower value 1 | S. cerevisiae deletion strains, locus YPR119W, strain clb2, stronger effect = lower value 1 | S. cerevisiae deletion strains, locus YPR141C, strain kar3, stronger effect = lower value 1 | S. cerevisiae deletion strains, locus YPR163C, strain tif3, stronger effect = lower value 1.01 | S. cerevisiae deletion strains, locus YPR167C, strain met16, stronger effect = lower value 1.01 | S. cerevisiae deletion strains, strain wtn01, stronger effect = lower value 1 | S. cerevisiae strains, strain wild type, stronger effect = lower value 1.01
